Records with an inconclusive call do not appear. Unmarked numbers belong to inactive results. Active and inactive are the calls of the source. The call rests on the fitted dose curve; in most records, active means well fitted curve in the direction sought with a large enough effect; inconclusive means small, poorly fitted or top-dose-only effect, or another doubt; inactive means no such curve, though single readings can be large; an effect the other way counts as inactive or inconclusive.
Assays:
[1] = test system: OV90; experiment: Primary qHTS to identify gynecologic anti-cancer compounds using libraries of approved drugs and bioactive compounds (AID 1345084); conditions: Gynecologic cancer cell panel viability, ATPlite luminescence, 48 h; series mostly up to 57.5 µM; further: nearly all actives have a fitted effect of over 55% in size
In short: (§1)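 ATP-based viability (ATPlite), 1,000 cells/well, 16 h pre-incubation, 48 h compound at 37 C, 5% CO2, 15 min RT before read.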

[2] = test system: PA-1; experiment: as above; conditions: Gynecologic cancer cell panel viability, ATPlite luminescence, 48 h; series mostly up to 57.5 µM
In short: as §1

[3] = test system: SKOV3; experiment: as above; conditions: Gynecologic cancer cell panel viability, ATPlite luminescence, 48 h; series mostly up to 57.5 µM
In short: as §1

[4] = test system: Tov-21-G; experiment: as above; conditions: Gynecologic cancer cell panel viability, ATPlite luminescence, 48 h; series mostly up to 57.5 µM
In short: as §1

[5] = test system: JEG-3; experiment: as above; conditions: Gynecologic cancer cell panel viability, ATPlite luminescence, 48 h; series mostly up to 57.5 µM
In short: as §1

[6] = qHTS assay to identify inhibitors of the type 1 interferon - major histocompatibility complex class I in skeletal muscle: Counter screen cell viability and HiBit confirmation (AID 1347412); conditions: iHSKM muscle cells + IFN-b, HiBiT or CellTiter-Glo, 24 h; for activity change, negative = inhibition: at 45.9 µM (top of the series); on activity change, negative = inhibition: on the % scale 0 is the no-effect control and ±100 the full control effect; on all read-outs here: nearly all actives have a fitted effect of over 60% in size
In short: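 After 24 h with human IFN-beta (4 ng/ml) and compound titrations (top 46 uM final, 1:3, 12 points), HLA-B HiBit myoblasts were lysed for either Nano-Glo HiBiT luminescence or CellTiter Glo viability on paired plates.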

[7] = test system: Tov112D; experiment: Primary qHTS to identify gynecologic anti-cancer compounds using libraries of approved drugs and bioactive compounds (AID 1345084); conditions: Gynecologic cancer cell panel viability, ATPlite luminescence, 48 h; series mostly up to 57.5 µM; further: nearly all actives have a fitted effect of over 55% in size
In short: as §1

[8] = test system: astro; experiment: Drug repurposing screens with cells derived from glioblastoma tumor samples (AID 1345199); conditions: viability, ATP luminescence, 48 h; series mostly up to 45.9 µM; further: nearly all actives have a fitted effect of over 40% in size
In short: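 Primary testing used CD133+ neurospheres from four GBM patients, seven concentrations, 48 h exposure and ATP-based viability; confirmation added three slower-growing patient lines.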
Potency means the concentration at half of the fitted maximal effect.

## Cc1nc(N)ncc1-c1nc(N2CCOCC2)c2sc(C(C)(C)O)cc2n1
[1]
  Potency: 3.55 µM (active)
[2]
  Potency: 7.94 µM (active)
[3]
  Potency: 2.82 µM (active)
[4]
  Potency: 7.94 µM (active)

## C[C@@H]1COC(Nc2ccc3ncnc(Nc4ccc(OCc5nccs5)c(Cl)c4)c3c2)=N1
[5]
  Potency: inactive
[3]
  Potency: 14.1 µM (active)
[6]; Viability
  activity change, negative = inhibition: -24%

## CC(=O)Nc1nc(C)c(-c2ccc(Cl)c(S(=O)(=O)NCCO)c2)s1
[5]
  Potency: inactive
[2]
  Potency: 15.8 µM (active)
[3]
  Potency: 11.2 µM (active)

## Cc1ccc(C(=O)Nc2cccc(C(F)(F)F)c2)cc1-c1ccc2nc(NCCN3CCOCC3)ncc2c1
[1]
  Potency: 6.31 µM (active)
[2]
  Potency: 12.6 µM (active)
[3]
  Potency: 15.8 µM (active)
[4]
  Potency: 14.1 µM (active)

## COc1ccc(-c2cc3c(C)nc(N)nc3n(C3CCC(OCCO)CC3)c2=O)cn1 (stereo unspecified)
[1]
  Potency: 2 µM (active)
[2]
  Potency: 2.51 µM (active)
[3]
  Potency: 1.26 µM (active)
[4]
  Potency: 6.31 µM (active)

## CCCCOc1c(C(=O)c2c(F)cc(C)cc2F)cnc2n[nH]cc12
[5]
  Potency: inactive
[2]
  Potency: 7.94 µM (active)
[3]
  Potency: inactive

## NC(=O)c1c(OCc2c(F)cc(Br)cc2F)nsc1NC(=O)NCCCCN1CCCC1
[5]
  Potency: inactive
[1]
  Potency: inactive
[6]; HiBiT
  activity change, negative = inhibition: -22.6%

## COCCOc1ccc2c(c1)ncn2-c1ccc2cccc(N3CCC(N)CC3)c2n1
[5]
  Potency: 17.8 µM (active)
[2]
  Potency: 7.94 µM (active)

## Cc1ccc(C(N)=O)cc1Nc1nccc(-c2cn(C(C)C)c3cnccc23)n1
[5]
  Potency: inactive
[1]
  Potency: 17.8 µM (active)
[4]
  Potency: 14.1 µM (active)
[7]
  Potency: 17.8 µM (active)
[6]; HiBiT
  Potency: 2.49 µM (active)
[6]; Viability
  activity change, negative = inhibition: 26.3%

## CC1COC2(CCN(c3nc(=O)c4cc(C(F)(F)F)cc([N+](=O)[O-])c4s3)CC2)O1 (stereo unspecified)
[5]
  Potency: inactive
[2]
  Potency: inactive
[3]
  Potency: inactive
[7]
  Potency: inactive

## CNC(=O)c1c(F)cccc1Nc1nc(Nc2cc3c(cc2OC)CCN3C(=O)CN(C)C)nc2[nH]ccc12
[5]
  Potency: inactive
[1]
  Potency: inactive
[4]
  Potency: inactive
[7]
  Potency: inactive
[6]; Viability
  Potency: 24.9 µM (active)

## CCc1c2c(nc3ccc(O)cc13)-c1cc3c(c(=O)n1C2)COC(=O)[C@]3(O)CC
[5]
  Potency: 8.91 µM (active)
[1]
  Potency: 1.78 µM (active)
[4]
  Potency: 3.16 µM (active)
[6]; HiBiT
  Potency: 1.4 µM (active)
[6]; Viability
  activity change, negative = inhibition: -11.1%

## COc1cccc(-c2ccc(NC(=O)C3=C(C(=O)O)CCC3)c(F)c2)c1
[1]
  Potency: inactive

## C=CCn1c(=O)c2cnc(Nc3ccc(N4CCN(C)CC4)cc3)nc2n1-c1cccc(C(C)(C)O)n1
[5]
  Potency: 3.55 µM (active)
[2]
  Potency: 1.58 µM (active)
[3]
  Potency: 0.447 µM (active)
[4]
  Potency: 0.631 µM (active)
[7]
  Potency: 2 µM (active)

## CCN1CCN(Cc2ccc(-c3cc4c(N[C@H](C)c5ccccc5)ncnc4[nH]3)cc2)CC1
[6]; HiBiT
  Potency: 19.8 µM (active)

## O=C(NC1CCNCC1)c1[nH]ncc1NC(=O)c1c(Cl)cccc1Cl
[6]; HiBiT
  Potency: 0.442 µM (active)
[6]; Viability
  activity change, negative = inhibition: 4.1%

## C=C1C(=CC=C2CCC[C@]3(C)[C@@H]([C@H](C)C=C[C@H](C)C(C)C)CC[C@@H]23)C[C@@H](O)C[C@@H]1O
[8]
  Potency: 25.1 µM (active)

From PubChem BioAssay (NCATS)
